# High-throughput results from PubChem.
# Shown are actives, neighbours in structure and some others; about 3.4% of the full set was active somewhere.
# FBW7 act: FBW7 E3 ligase activators, primary screen, biochemical, AlphaScreen, human; actives 0.13% (n = 650,000); F-box/WD repeat-containing protein 7 (Homo sapiens), Q969H0; normalized activity (activation), % at 26.1 µM; AlphaScreen FBW7–phospho-cyclin E peptide binding, activator screen; in the data active = normalized activity above about 1.9%;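 note: purified mutant Fbw7 with reduced substrate affinity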
# GPR151 ag: activators of human GPR151, primary screen, cell-based, PathHunter beta-arrestin, luminescence | PathHunter beta-arrestin GPR151 cells | activation, % at 11.2 µM | actives 1% (n = 650,000); in the data active = activation above about 4.9%;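 note: 0% = median of compound wells and 100% = cells with positive control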
# MITF primary: MITF inhibitors, primary screen, biochemical, AlphaScreen, human; actives 0.91% (n = 650,000); Microphthalmia-associated transcription factor (Homo sapiens), O75030; AID 1259374, 2018; AlphaScreen MITF homodimerization, bead proximity signal; inhibition, % at 2.6 µM; in the data active = inhibition above about 50%;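 note: 0% = vehicle wells with protein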
# TEAD-YAP block: TEAD-YAP interaction inhibition, primary screen, TEAD-YAP interaction inhibitor project, luminescence, HEK-TIYL cells | actives 1.4% (n = 640,000) | TEAD-Gal4/YAP UAS-luciferase luminescence | inhibition, % at 9.12 µM; in the data active = inhibition above about 32%;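 note: 0% = median of test compound wells and 100% = reference inhibitor wells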
# GPR151 conf act: GPR151 activators, triplicate retest, confirmation, cell-based, PathHunter beta-arrestin, luminescence; AID 1508609, 2020; shares compounds with GPR151 ag; GPR151 PathHunter beta-arrestin cells, 90 min; % of EA-reagent control over plate median; 6,700 tested, under 10 active; activation, % at 11.2 µM;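 active = mean percent activation across replicates above the confirmation screen cutoff of 4.91%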
# GPR119 ag: GPR119 activators in beta-arrestin cells, counter-screen for GPR151 activator project, cell-based, PathHunter beta-arrestin, luminescence, triplicate. shares compounds with GPR151 ag. 90 min; 0 = compound-well median, 100 = enzyme-acceptor control. activation, % at 11.2 µM. actives 0.3% (n = 6,700). AID 1508611, 2020;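 active = mean percent activation in the counterscreen above 29.09%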;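 note: counterscreen on off-target GPR119 to flag nonselective hits from the GPR151 activator screen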
# Target sequence (Q8TDV5 whole entry, looked up): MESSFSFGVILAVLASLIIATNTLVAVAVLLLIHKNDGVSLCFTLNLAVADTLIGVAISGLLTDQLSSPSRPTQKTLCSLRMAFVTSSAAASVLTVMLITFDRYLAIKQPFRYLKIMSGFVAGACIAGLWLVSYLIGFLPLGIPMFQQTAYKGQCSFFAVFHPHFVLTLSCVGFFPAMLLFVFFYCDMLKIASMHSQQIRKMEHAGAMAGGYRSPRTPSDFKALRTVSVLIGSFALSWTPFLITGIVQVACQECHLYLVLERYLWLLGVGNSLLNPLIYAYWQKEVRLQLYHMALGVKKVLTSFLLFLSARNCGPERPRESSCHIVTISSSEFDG
# * hit, by the source's call; · = not tested or not shown.
SMILES,FBW7 act,GPR151 ag,MITF primary,TEAD-YAP block,GPR151 conf act,GPR119 ag
COc1ccc(O)c(/C=N/NC(=O)c2cc([N+](=O)[O-])cc([N+](=O)[O-])c2)c1,0.4,7.0*,19.7,-8.9,-1.1,-9.9
CCCOc1cccc(C(=O)Nc2cc(-c3nc4ccccc4s3)ccc2C)c1,-0.1,-1.4,9.8,-13.0,·,·
COc1ccc(S(=O)(=O)Nc2ccccc2SC)cc1Cl,-0.3,5.2*,-1.5,-3.2,-0.7,-4.1
Clc1ccc(OCCN2CCC(c3nc(-c4ccncc4)no3)CC2)cc1,0.0,0.6,-5.8,6.8,·,·
C[C@@H](NC(=O)N[C@H]1C[C@H]2C(=O)N[C@H](CO)C(=O)N2C1)c1ccccc1,0.0,7.6*,11.7,16.1,1.1,6.0
CC(=O)N1CCN(Cc2cccc(F)c2)CC1,0.1,5.4*,9.8,15.4,0.1,3.0
COc1cc(CN2CCOCC2)cc(OC)c1,-0.1,-0.8,42.2,4.1,·,·
Cc1ccc(N(CC(=O)O)C2SC(=O)NC2=O)cc1 (configuration not stated),-0.1,5.7*,12.9,1.6,1.6,1.4
COc1cccc(NC(=O)C(CCSC)NC(=O)C2CCC(C)CC2)c1 (configuration not stated),0.0,10.2*,-4.4,-6.9,0.6,-1.9
Cc1ccc(CN2CCc3nnc(CNC(=O)c4ccccc4)n3CC2)cc1,0.2,6.0*,5.8,5.1,-0.3,5.5
COc1ccc(C2CC(c3cccs3)=NN2C(=O)CSc2nnc(CNC(=O)c3cccc(OC)c3)n2-c2ccccc2)cc1 (configuration not stated),-0.1,5.8*,-9.4,1.6,1.4,0.7
CCCCC(c1nnnn1Cc1ccco1)N1CCN(C(=O)c2ccco2)CC1 (configuration not stated),0.2,20.0*,4.3,-0.3,0.3,4.0
O=C(CN1CCC(S(=O)(=O)c2ccc(-c3cccs3)cc2)CC1)c1cccnc1,0.6,-0.3,14.4,-4.5,·,·
O=C1CCCCN1c1cccc(NS(=O)(=O)c2cc(F)ccc2F)c1,0.7,7.1*,11.4,12.4,3.4,6.4
CCOc1cc(/C=N/N2C(=O)C3C4C=CC(C4)C3C2=O)cc([N+](=O)[O-])c1O (configuration not stated),0.3,0.5,2.2,-5.0,·,·
CCN(CC)C(=O)Cn1cnc2sc(C(=O)Nc3cc(C)ccc3OC)c(C)c2c1=O,0.1,4.9*,-2.6,-3.4,1.9,5.1
CC1=CC2=NC(=O)/C(=C\c3cc(C)n(-c4ccc(C)c(Cl)c4)c3C)C(=N)N2O1,0.0,1.4,2.6,2.3,·,·
OCCC1CN(Cc2cnn(-c3cccc(F)c3)c2)CCN1C1CCCCC1 (configuration not stated),-0.1,0.7,3.5,5.6,·,·
CCCOc1ccc(C2C(C(=O)OC3CCCCC3)=C(C)NC3=C2C(=O)CCC3)cc1OC (configuration not stated),0.8,7.2*,11.7,16.7,-1.1,-6.4
CCOC(=O)c1ccc(CN(CCN2CCOCC2)S(=O)(=O)c2ccc([N+](=O)[O-])cc2)cc1,0.6,-0.2,11.0,-1.6,·,·
CCCCNC(=O)c1c[nH]c2ccc(S(=O)(=O)N(C)c3c(C)cccc3C)cc2c1=O,-0.2,1.7,-3.4,6.9,·,·
CCc1ccc(CC(=O)Nc2sccc2-c2nc3ccccc3s2)cc1,-0.1,1.9,-3.4,0.9,·,·
CC(C)CCN1CCNC(=O)C1CC(=O)N(C)CCc1cnn(C)c1 (configuration not stated),0.1,5.6*,18.2,-2.9,-0.3,5.9
CC(C)n1cnc2c(NCc3ccccc3)nc(Nc3ccc(-n4ccnc4)cc3)nc21,-0.2,2.6,14.3,-5.7,·,·
O=C1C(=O)N(CCN2CCOCC2)C(c2cccnc2)/C1=C(/O)c1ccc(Br)cc1 (configuration not stated),0.4,-0.6,1.6,-5.4,·,·
SMILES,FBW7 act,GPR151 ag,MITF primary,TEAD-YAP block,GPR151 conf act,GPR119 ag
NC(=O)c1cc(NC(=O)c2ccco2)ccc1N1CCCCC1,0.2,6.5*,-5.5,-39.6,0.1,10.2
COC(=O)C1=C(C)NC(=O)N(C(C)=O)C1c1ccc(OC)c(OC)c1 (configuration not stated),0.2,-0.6,3.3,-2.5,·,·
CCCNc1cc(Nc2ccncn2)nc(N)n1,0.1,18.1*,2.2,-3.9,0.2,3.4
O=C(NCc1ccc(F)cc1)c1nn2c(C(F)(F)F)cc(-c3ccccc3)nc2c1Br,-0.1,5.9*,2.2,1.7,-0.5,-4.2
CC(C)Cc1nnc(NC(=O)c2cccc(Cl)c2)s1,0.5,0.5,17.4,-12.1,·,·
COc1cccc2c1OCCCN(Cc1nc(Cc3ccccc3Cl)no1)C2,0.1,5.7*,1.6,-1.6,-1.4,-8.2
O=C(NCc1ccccc1)c1cc2cc([N+](=O)[O-])ccc2oc1=O,0.1,12.8*,-0.4,-1.6,-0.3,4.2
Cc1ccc(-n2c(-c3ccc4[nH]c(C)c(C)c4c3)n[nH]c2=S)cc1,-0.2,5.5*,8.4,-27.0,0.7,-3.7
COCC1CCCN(Cc2c(C(=O)N3CCCN(C)CC3)nc3sccn23)C1 (configuration not stated),0.2,0.4,7.6,1.4,·,·
Cc1nc2ncccn2c1-c1csc(Nc2ccccc2)n1,0.4,-0.1,7.9,-3.9,·,·
CCCCCCSc1nc2sc3c(c2c(=O)n1-c1ccc(OC)cc1)CC(C)(C)OC3,-0.1,9.7*,-5.6,3.0,1.4,16.0
O=C(CN1C(=O)c2ccccc2S1(=O)=O)NCc1ccco1,-0.1,9.0*,-8.3,-8.0,-0.4,15.7
Cc1nonc1CC(=O)N1CCCC(CCC(=O)N(C)CCc2ccccn2)C1 (configuration not stated),0.0,7.7*,9.7,12.5,0.0,-2.6
NCCc1c(-c2ccc(F)cc2)[nH]c2ccccc12,0.1,-1.3,-4.7,-6.9,·,·
Cc1c(N)ccc2nc3c(=O)n(Cc4ccccc4)c(=O)[nH]c3nc12,-0.1,0.3,-2.4,0.7,·,·
O=C(COc1ccccc1)n1nc(NCc2ccccc2)nc1NCc1ccccc1,0.3,8.8*,3.6,-2.5,0.5,3.9
CCOCCn1ccc2c(OCC(=O)NCCOC)cccc2c1=O,0.0,13.8*,7.7,0.3,0.9,2.4
COc1ccc(CCNc2cc(C)nc(Nc3ccc(-n4ccnc4)cc3)n2)cc1,-0.1,5.3*,20.2,76.9*,2.9,53.8*
